From ChEMBL document CHEMBL4513216, “Probing the Open Global Health Chemical Diversity Library for Multistage-Active Starting Points for Next-Generation Antimalarials” (ACS Infect Dis, 2020)
In all, about 68,000 compounds went through this assay and about 2,700 (4%) showed an effect of 50% or more. For the sample, strong results were picked, then their nearest neighbours and some compounds at random.

Test system: Plasmodium berghei
Assay: Screen against P. berghei liver stage (PbLuc), transformed with Luciferase, at 2uM
Format: functional, HepG2
Settings: tested at 2 uM

Compound	INHIBITION [%]
Cn1cccc1C(=O)N1CC[C@H]2[C@H]1CCN2CC1CC1	-0.23
COc1cccc(CC(=O)N2CCC3(CC2)OCCCC3O)c1OC (stereo not given)	3.4
CCS(=O)(=O)N1CCC2(CC1)CN(C(=O)N(C)C)Cc1ccccc12	6.79
Cc1n[nH]c(C2CN(CC(=O)NCc3cccs3)CCO2)n1 (stereo not given)	34.42
COc1ccc(CC(C)(O)CNC(=O)NCc2cccs2)cc1 (stereo not given)	45.62
CCCc1n[nH]c(C2CN(C(=O)CCCn3ccnc3C)CCO2)n1 (stereo not given)	-15.07
Cc1cc(CN2C[C@@H]3COC[C@]3(c3nnc(C)o3)C2)no1	-83.05
Cc1cc(=O)[nH]c(SCC(=O)N(C)CC2Cc3ccccc3CN2C)n1 (stereo not given)	-15.36
Cc1nn(C)c(N(C)C)c1CNCc1cccc(Cn2cncn2)c1	-42.39
O=C(Nc1ccccc1)C1CN(Cc2nccs2)CC12CCOCC2 (stereo not given)	11.9
Cc1nnc(NC(=O)CN2CCc3c(nc(C4CC4)n3C)C2)s1	51.94
COc1ccc(CNC(Cc2ccsc2)c2ncccc2C)cc1OC (stereo not given)	-31.69
CN(C)c1ccnc(N2CCC(NCCOc3ccccc3)CC2)n1	-55.42
CCS(=O)(=O)c1ccccc1N1CCC(NC(=O)NC2CCCC2)CC1	64.71
Cn1cccc1C(=O)N1CCC2(CC1)CC(N1CCOCC1)C2	35.89
c1cncc(-c2noc(CN3CCCC3Cn3cccn3)n2)c1 (stereo not given)	5.59
Cc1nc(CN2C(=O)COC3(CCN(CC4CC4)CC3)C2C)cs1 (stereo not given)	35.26
CN(C)C(=O)[C@@H]1C[C@@H]2CCN(Cc3nccs3)C[C@@H]2O1	-31.39
O=C(NCCNc1ccccn1)Nc1cc(C(F)(F)F)c[nH]c1=O	-20.82
CCCNC(=O)Cn1cc(-c2ccccc2)cn1	-14.11
COc1ncnc2c1CCN(c1cc(C(F)(F)F)ncn1)CC2	52.08
COC(=O)c1cccc2nc([C@H]3CCN(Cc4ccccc4F)C3)oc12	52.36
Cc1ccc(C(C)N(C)Cc2nc3c(cnn3C)c(=O)[nH]2)cc1 (stereo not given)	28.65
CCN(CC)c1ncc(Cl)c(C(=O)NC2CC2)n1	26.8

Compound	INHIBITION [%]
Cc1cnn(CC(C)NCC(=O)NCCc2cccs2)c1 (stereo not given)	-28.18
O=C(NCCCO)C1(N2CCCCC2)Cc2ccccc2C1	-118.83
CCC(C)NC(=O)c1cc(S(=O)(=O)N(C)C)c(C)s1 (stereo not given)	25.9
C[C@H](NC(=O)C1CCCC1)c1nc2cc(-c3ccc(F)cc3)ncn2n1	39.48
Cc1ccc(S(=O)(=O)NC(C)C#N)cc1Br (stereo not given)	-29.94
Cc1nc(CNCc2ccc(OC34CCCN(CC3)C4)cc2)n[nH]1 (stereo not given)	-2.62
Cn1ccnc1SCCNC1CCN(c2nc3ccccc3s2)CC1	-11.8
CCc1nnc(C2Cc3ccccc3CN2Cc2cc(C)on2)o1 (stereo not given)	33.9
CCOc1ccc(CNCC(O)c2ccccc2)cc1Cl (stereo not given)	38.61
CCC(C(=O)NC(C)(C)C)n1cccc(OC)c1=O (stereo not given)	56.16
O=S(=O)(NCCCn1cccn1)c1ccc2c(c1)CCC2	42.26
COCCCNC1CCCN(c2ccc(C)nn2)C1 (stereo not given)	-73.41
COc1ncccc1CNCc1c(C)nn(C)c1N1CCOCC1	40.24
CS(=O)(=O)NCCNC(=O)NC1(c2ccc(Cl)cc2)CCC1	43.88
Cc1ccc(CNC(=O)NC2CCN(CC(F)F)CC2)cc1	-5.19
CC(Cn1cccn1)NC(=O)NCCN1CCCCCC1=O (stereo not given)	50.03
O=C(COC1CCCCC1)Nc1ccn(CCc2ccncc2)n1	13.99
CC(C)(O)c1cc(CC2(NCC3CCCCC3)COC2)no1	-24.31
CCn1c(CN(C)C(=O)c2ccc(OC)nc2)nc2ccccc21	-33.03
O=c1c(S(=O)(=O)N2CCCC2)cccn1Cc1ccccc1Cl	52.89
CCCN1C[C@H](NC(=O)c2cc(C)no2)[C@@H](c2ccc(OC)cc2)C1	18.22
NC(=O)c1cccc2nc([C@H]3CCN(Cc4ccccc4F)C3)[nH]c12	18.87
Cc1csc(N2CCN(Cc3nnsc3Cl)CC2C)n1 (stereo not given)	-39.79
COC(=O)c1sc2cccc(F)c2c1CNC(=O)C1CCOC1 (stereo not given)	33.02

Compound	INHIBITION [%]
COC(C)C(=O)NS(=O)(=O)c1cccc2cc(C)cnc12 (stereo not given)	73.31
O=C(NCCc1nnc2n1CCCCC2)N1CCC2(CCOC2)C1 (stereo not given)	69.67
CC(C)c1nn(C)c(N(C)C)c1CNCC(O)c1ccccc1 (stereo not given)	35.65
Cc1ccc(C(=O)N2CCC(Oc3c(C)cccc3C)CC2)c(=O)[nH]1	-11.33
O=C(N[C@@H]1CN(Cc2ccc3[nH]ccc3c2)C[C@H]1O)c1cscn1	-0.83
COc1cc(N2CCC3(CC2)CC(N2CCN(C)CC2)CO3)ncn1 (stereo not given)	-39.89
c1ccc(-c2nnc(CNCCn3cccn3)o2)cc1	51.32
CC(C)=CCN1CCN(Cc2nccn2C)[C@H]2CS(=O)(=O)C[C@H]21	8.26
COc1ccc(C)c2c1N(C(=O)c1ccc3nnc(C)n3c1)CCC2	61.06
CCC(CC)N(Cc1ccc2c(c1)OCO2)C(=O)c1ccc(=O)n(C)c1	-55.13
CC(C)(C)c1cnc(CN2CCC[C@H]2CO)o1	56.72
Cc1ccnc(NC(=O)c2[nH]nc(C(C)C)c2Br)c1	49.43
c1ccc(-c2nnc(N3CCCC4(CCOC4)C3)s2)cc1 (stereo not given)	-21.39
CC(NC(=O)c1cc(=O)n(C)c(=O)n1C)c1ccccc1-n1cccn1 (stereo not given)	50.97
COCCNC(=O)Cn1cc2c(n1)c(C)nn2C(C)C	-28.32
COc1ccccc1OCCN1CCCC(c2cc(C(N)=O)[nH]n2)C1 (stereo not given)	31.51
O=C(NCc1ccon1)c1c(F)cc(Br)cc1F	1.04
O=C(N1CCCCC1)N1CCN(c2ccc(Cl)nn2)C(=O)C1	34.52
Cc1cnc2c(S(=O)(=O)NCC3CCS(=O)(=O)C3)cccc2c1 (stereo not given)	-84.03
COc1ccc(Cl)cc1NCCC(=O)NCCNc1cnccn1	-22.83
CN(CCc1ccncc1)C(=O)c1sccc1OC(F)F	-120.22
Cc1ccc(-n2nnc(C(=O)NC(C)C)c2C2CC2)cc1	82.5
